# Source: PubChem BioAssay AID651909 (Vanderbilt Specialized Chemistry Center, 2012)
# Activity calls are given as the source filed them. No rule for the calls is given here.
# Target: Histone deacetylase 9 (Homo sapiens) (UniProt Q9UKV0)
# Experiment: HDAC9 deacetylase inhibition, profiling panel, selectivity assay for E-cadherin restoration project, biochemical, human (AID 651909)
# Conditions: recombinant HDAC9, fluorogenic class IIa substrate; series mostly up to 10 µM
# Sequence of Histone deacetylase 9 (Homo sapiens) (Q9UKV0 whole entry, looked up): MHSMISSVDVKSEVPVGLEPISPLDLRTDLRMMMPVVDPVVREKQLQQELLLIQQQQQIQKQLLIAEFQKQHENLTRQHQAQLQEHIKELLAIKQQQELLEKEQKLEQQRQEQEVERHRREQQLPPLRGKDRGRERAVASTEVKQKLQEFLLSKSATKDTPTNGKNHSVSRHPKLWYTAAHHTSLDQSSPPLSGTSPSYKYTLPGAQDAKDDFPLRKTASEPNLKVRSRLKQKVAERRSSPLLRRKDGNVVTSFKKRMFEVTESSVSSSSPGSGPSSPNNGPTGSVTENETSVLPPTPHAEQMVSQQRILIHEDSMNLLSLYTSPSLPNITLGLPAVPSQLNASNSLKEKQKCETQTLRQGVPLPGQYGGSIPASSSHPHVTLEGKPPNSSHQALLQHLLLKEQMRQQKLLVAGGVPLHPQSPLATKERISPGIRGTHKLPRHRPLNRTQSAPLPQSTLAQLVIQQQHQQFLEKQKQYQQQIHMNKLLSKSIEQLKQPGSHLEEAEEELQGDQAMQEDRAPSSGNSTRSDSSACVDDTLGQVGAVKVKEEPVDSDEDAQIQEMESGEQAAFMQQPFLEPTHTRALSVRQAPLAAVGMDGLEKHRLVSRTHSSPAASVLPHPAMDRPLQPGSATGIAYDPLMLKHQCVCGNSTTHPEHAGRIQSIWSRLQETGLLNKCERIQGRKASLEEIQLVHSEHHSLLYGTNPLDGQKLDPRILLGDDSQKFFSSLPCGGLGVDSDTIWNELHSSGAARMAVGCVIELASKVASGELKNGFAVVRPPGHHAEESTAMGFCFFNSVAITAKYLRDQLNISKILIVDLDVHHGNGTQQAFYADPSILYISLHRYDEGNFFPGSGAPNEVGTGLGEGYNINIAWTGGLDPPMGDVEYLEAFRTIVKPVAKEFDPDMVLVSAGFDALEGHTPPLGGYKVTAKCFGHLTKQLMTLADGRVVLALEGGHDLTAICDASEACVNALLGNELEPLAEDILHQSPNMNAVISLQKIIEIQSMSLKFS
smiles,measurement,value
O=C(NCCCNC(=O)c1ccc[nH]c1=O)c1cc(-c2ccccc2)on1,outcome,inactive
